# Measurements as given in PubChem BioAssay AID430 (Sanford-Burnham Center for Chemical Genomics, 2006).
# Among all 63,000 compounds or so, about 1,100 (1.7%) were called active. The sample holds actives, similar compounds and a random draw of the others, so the mix is not that of the screen. Measured potencies and affinities stand elsewhere. Unmarked numbers belong to inactive results. No stated cut-off is given here; in the data, active means cytotoxicity above about 50%; inactive means the rest.
# Test: HPDE-C7 pancreatic duct cell viability loss – fluorescence, HTS (AID 430);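 further: cells exposed to compound for 48 hours before viability readout; 0% = vehicle and 100% = reference cytotoxic drug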
# Details: HPDE-C7 pancreatic duct cells viability, at 10 µM, hits give high values
row,SMILES,cytotoxicity
1,Nc1nonc1-c1nc2ccccc2n1CC(=O)NC1CCCC1,0%
2,COc1ccccc1-c1cc(C(F)(F)F)nc(N2CCOCC2)n1,-5.9%
3,Cc1ccc(NC(=O)CSc2nnc(-c3ccco3)c(-c3ccco3)n2)cc1,82.6% (active)
4,COc1ccc(OCC(=O)Nc2ccc3c(c2)nc(CCN2CCOCC2)n3C)cc1,10.7%
5,O=C(O)c1cccc(Nc2nc(N3CCOCC3)nc(N3CCOCC3)n2)c1,-10%
6,Clc1ccc2nc(CN3CCCc4ccccc43)cn2c1,23.1%
7,CCn1c(CSc2nccn2C)nc2cc(C(=O)O)ccc21,2.6%
8,COc1ccc(Br)cc1S(=O)(=O)N(CC(=O)N1CCOCC1)c1ccccc1,-5.3%
9,COc1ccc(-c2cc(O)cc(O)c2)cc1,-7.5%
10,O=C(Nc1nc(-c2cccs2)cs1)c1ccc(S(=O)(=O)N2CCCCC2)cc1,-6.2%
11,COc1cccc(C(=O)Nc2nnc(-c3ccc(Cl)cc3)o2)c1,85.7% (active)
12,COc1ccccc1NC(=O)C1=C(C)NC(SCC(=O)c2ccc(C)cc2)=C(C#N)C1c1ccco1 (configuration not stated),36.6%
13,COC(=O)C1=C(C)N(c2ccc(Cl)c(Cl)c2)C(=O)C1,84.2% (active)
14,CCOC(=O)Cc1nnc2c(Nc3ccc(Cl)cc3)nc3nonc3n12,68.3% (active)
15,CCc1ccc(-c2nc(CN3CCC(C(=O)N4CCN(c5ccccn5)CC4)CC3)c(C)o2)cc1,26.2%
16,COC(=O)c1ccc(/C(O)=C(\C#N)c2nc3ccccc3s2)cc1,58.4% (active)
17,COC(=O)/C=C/S(=O)(=O)c1ccc(NC(C)=O)cc1,102% (active)
18,COCCOC(=O)c1[nH]c2c(c1C)C(=O)CC(c1ccco1)C2 (configuration not stated),60.3% (active)
19,CCSc1cc(C2C(C#N)=C(N)OC(C)=C2C(=O)OC)c(C)o1 (configuration not stated),3.5%
20,Cc1ccc(S(=O)(=O)Nc2ccc(NC(=O)CN3CCCCC3)cc2)cc1,-3%
21,COc1ccc(NC(=O)c2cc3n(n2)C(C(F)(F)F)CC(c2ccc4c(c2)OCO4)N3)cc1OC (configuration not stated),63.9% (active)
22,COc1ccc(S(=O)(=O)n2nc(OC(=O)c3c(-c4ccccc4Cl)noc3C)cc2N)cc1,63.1% (active)
23,CCOC(=O)CC(=O)CSc1nc2sc(C)cc2c(=O)n1Cc1ccco1,-13.3%
24,CCOc1ccc(-c2nc(CSCC(=O)N3CCN(C(=O)c4ccco4)CC3)c(C)o2)cc1,-10.8%
25,Clc1c(CSc2nc3ccccc3o2)nc2sccn12,13.8%
26,CCn1c(SCC#N)nc2c(c1=O)C1(CCCC1)Cc1ccccc1-2,41.8%

row,SMILES,cytotoxicity
1,CCN(CC)c1ccc2cc(-c3nc4ccccc4[nH]3)c(=O)oc2c1,30.8%
2,O=C(CCN1CCc2ccccc2C1)Nc1ccc2c(c1)OCO2,2.3%
3,O=C(CCCSc1nc2ccccc2s1)NCc1ccco1,-2.9%
4,COc1cccc(C2C(C#N)=C(N)OC3=C2C(=O)CCC3)c1OC(=O)c1ccco1 (configuration not stated),-11.1%
5,COc1ccccc1NC(=O)c1nnn(Cc2ccccc2)c1NC(C)=O,2.6%
6,O=C(Nc1ccc(-c2noc(CCc3ccccc3)n2)cc1)c1ccco1,6.6%
7,CCCOc1ccc(CSc2nnc(CCC)n2N)cc1,-13.5%
8,COC(=O)CSC1=C(C#N)C(c2ccc(F)cc2)CC(=O)N1 (configuration not stated),10.1%
9,CC(Sc1ccc2ccccc2n1)C(=O)O (configuration not stated),4.7%
10,COc1ccccc1OCc1nc2c3c(-c4ccccc4)c(-c4ccccc4)oc3ncn2n1,7.7%
11,N#Cc1c(-c2cccs2)cc(-c2ccccn2)nc1N,42.3%
12,CCOC(=O)N1CCN(C(=O)CSc2nnc(COc3ccc(Cl)cc3)o2)CC1,-20.5%
13,Cc1cc(C(=O)Nc2sc3c(c2C#N)CCC3)no1,53.5% (active)
14,Fc1cccc(C2CC(c3cccc(Br)c3)Nc3nnnn32)c1 (configuration not stated),-20.3%
15,CCOC(=O)C1=C(SCC(=O)Nc2ccccc2)NC(=O)C(C#N)C12CCCCC2 (configuration not stated),1.9%
16,Cc1ccc(-c2c3c(=O)n(C)c(=O)n(C)c3cn2Cc2ccccn2)cc1,-3.1%
17,CCCC1=C(C(=O)OCC)C(c2ccccc2OC)NC(=O)N1 (configuration not stated),-16.5%
18,COc1cc(C(=O)N2CCN(c3cccc(C)c3C)CC2)cc(OC)c1OC,67.4% (active)
19,CCC(=O)Nc1nonc1-c1nc2ccccc2n1CC(C)C,25.7%
20,CNC(=O)/C(=N\O)c1ccccc1,-14.1%
21,COc1ccc(-c2[nH]ncc2-c2cnc(C)s2)c(O)c1,6.4%
22,COc1ccc(-c2cc(C(F)(F)F)n3ncc(C(=O)O)c3n2)cc1OC,2%
23,CC(=O)c1ccc(NC(=O)C2CCC(C)NC2=O)cc1 (configuration not stated),-4.9%
24,COc1ccc(CNC(=O)c2cc(-c3ccccc3O)n[nH]2)cc1,-14.7%
25,Cc1nnc(SCc2cc(=O)[nH]c(Nc3nc(C)c4ccccc4n3)n2)s1,-0.8%
26,CCOc1ccc(C2N(c3cc(Cl)ccc3OC)C(=O)C3CCCN32)cc1OC (configuration not stated),-15.6%

row,SMILES,cytotoxicity
1,CCOC(=O)c1[nH]c(C)c(C(=O)Nc2ccc(C)c(C)c2)c1C,8.5%
2,COCCN(C(=O)Cc1cccs1)c1nnc(-c2cccnc2)s1,-0.4%
3,CC1CCN(S(=O)(=O)c2ccc3c(c2)c(=O)c(C(=O)NC2CCCC2)cn3C)CC1,77% (active)
4,N#CC1=C2SCN(Cc3ccccc3)CN2C(=O)CC1c1cccs1 (configuration not stated),-17.2%
5,COC(=O)c1ccc(Oc2cc(C)nc(NCc3ccccc3)n2)cc1,-4.2%
6,CCN(CC)c1ccc2cc(C(=O)Nc3ccccn3)c(=O)oc2c1,9.8%
7,O=C(CN1CCCC(O)C1)N1c2ccccc2Sc2ccc(C(F)(F)F)cc21 (configuration not stated),24%
8,Cc1nn(Cc2ccccc2)c(C)c1C(=O)Nc1ccc(N2CCOCC2)cc1,6.2%
9,O=C(CSc1nnc(C23CC4CC(CC(C4)C2)C3)o1)Nc1ccc(N2CCOCC2)c(Cl)c1,-10%
10,CCOC(=O)CSc1nc2ccccc2c(=O)n1CCCCCC(=O)NCc1ccco1,-23.3%
11,CCn1c(=N)c(C(N)=O)cc2c(=O)n3cccc(C)c3nc21,3.5%
12,CCOC(=O)N1CCN(c2cc(NCCC(=O)O)c3c4c(onc24)-c2ccccc2C3=O)CC1,58.8% (active)
13,CC(C)Cn1c(=O)c(C(=O)Nc2ccncc2)c(O)c2ccccc21,53.2% (active)
14,COc1ccc(C2=CC(c3ccc(OC)c(OC)c3)n3nnnc3N2)c(OC)c1 (configuration not stated),14.7%
15,Cc1ccc(C(=O)CSC2=C(C#N)C(c3ccco3)C3=C(CC(C)(C)CC3=O)N2)cc1 (configuration not stated),7.1%
16,COc1ccc(-c2cc(C(F)(F)F)nc(NC3CCCC3)n2)cc1OC,24.7%
17,COc1ccc(Cl)cc1NC(=O)N1CCN(S(C)(=O)=O)CC1,-6.5%
18,COc1ccc(C2=NOC(C(=O)NCc3ccccc3)C2)cc1 (configuration not stated),54.5% (active)
19,CCOC(=O)c1cccc(NC(=O)c2cnc3ccccc3n2)c1,0.8%
20,CC(C)CNc1nc(Oc2ccc(=O)n(C)n2)nc(N2CCOCC2)n1,-7.6%
21,Cc1nnc(SCC(=O)Nc2ncc(Cc3ccc(F)cc3)s2)n1N,-7.7%
22,CCC(C)(C)n1nnnc1C(c1cc2ccc(OC)cc2[nH]c1=O)N1CCc2ccccc21 (configuration not stated),50.8% (active)
23,COc1ccccc1C1NC(=O)CS1 (configuration not stated),-18.6%
24,OCc1ccnc2c(O)cccc12,-13.3%
25,COc1ccc(N2C(=O)CC(N3CCN(c4nc5ccccc5s4)CC3)C2=O)cc1 (configuration not stated),7.5%
26,Cc1ccc2[nH]c(=O)c(CN(Cc3ccccc3)Cc3nnnn3C3CCCC3)cc2c1,39.3%

row,SMILES,cytotoxicity
1,COc1cccc(Cn2c(-c3nonc3N)nc3ccccc32)c1,53.8% (active)
2,CC(C)CCN1C(=O)CCC1(C)C(=O)NC1CCCCCC1 (configuration not stated),-16.5%
3,Cc1ccc(N2C(=O)C(Cl)=C(Nc3c(C)n(C)n(-c4ccccc4)c3=O)C2=O)cc1,-0.2%
4,O=c1[nH]c(NCCO)nc2c1C1(CCCCC1)Cc1ccccc1-2,13.1%
5,COc1ccc(N(C)C(=O)Nc2ccc3c(c2)nnn3C)cc1,-17.6%
6,CCOCCCN(Cc1cc2cc(C)cc(C)c2[nH]c1=O)C(=O)N(CC)CC,-8.9%
7,N#CC1=C(N)C(C#N)(C#N)[C@H](c2ccoc2)[C@H]2CN(Cc3ccccc3)CC=C12,72% (active)
8,CN(C)CCN1C(=O)C(O)=C(C(=O)c2ccco2)C1c1ccccc1F (configuration not stated),-4.8%
9,O=c1[nH]c(-c2ccc(Cl)cc2)nc2c1cnn2-c1ccccc1,3.6%
10,COc1ccc(-c2cc(=O)n(-c3nc4ccccc4[nH]3)[nH]2)cc1,35%
11,COc1cccc2c1C(=O)c1c(O)c3c(c(O)c1C2=O)C[C@@](O)(C(C)=O)C[C@@H]3O[C@H]1C[C@H](N)[C@H](O)[C@H](C)O1,108% (active)
12,c1ccc2c(c1)oc1c(NCc3ccc4c(c3)OCO4)ncnc12,-2.2%
13,CCOC(=O)C1=C(CSc2nc(C)cc(C)c2C#N)OC(N)=C(C#N)C1c1cccs1 (configuration not stated),-28.5%
14,O=C1OCCC1N1C(=O)c2ccccc2S1(=O)=O (configuration not stated),-4.1%
15,CCCc1cc(-c2[nH]ncc2-c2ccc(C(=O)OCC)o2)c(O)cc1O,4.4%
16,Cc1c(C(=O)O)sc2ncnc(N3CCCCC3C)c12 (configuration not stated),9.8%
17,CCOC(=O)C1CCN(C(=O)CNS(=O)(=O)c2cccs2)CC1,-14.6%
18,COc1ccc(S(=O)(=O)N2CCN(c3cccc(C)c3C)CC2)cc1,2%
19,COc1cccc(CNC(=O)C2CCN(S(=O)(=O)c3ccc4c(c3)CCC(=O)N4)CC2)c1,-2.9%
20,Cc1ccc(-c2cn3cccnc3n2)cc1NC(=O)c1c(-c2ccccc2Cl)noc1C,40.2%
21,CCCc1n[nH]c2c1C(=O)CC(C)(C)C2,1.7%
22,Cn1c(=O)c(=O)n(C)c2cc(S(=O)(=O)N3CCCCC3)ccc21,2%
23,COc1ccc(C(=O)NC2CCN(C(=O)NC3CCCCC3)CC2)cc1,-6.7%
24,COC(=O)Nc1nc2ccc(Sc3ccccc3)cc2[nH]1,60.6% (active)
